Data: PubChem BioAssay
The source made the active and inactive calls.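 Rule for the calls, unless noted: active = NADPH fluorescence slope more negative than the mean of all samples by about 3 SD, 99.7% confidence; inactive = the rest.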

How the values were obtained:
[1] = inhibitors of TNFa-induced NFkB p65 translocation, primary screen, imaging, HUVEC, MLSMR starter and 10KST1 sets (AID 438;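 active = inhibition above 20% together with a positive visual image hit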;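 note: compound added about 3h40 before a 20 min TNFalpha stimulation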;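 for inhibition: signal is the nuclear over cytoplasmic p65 intensity ratio per well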); settings: HUVEC TNFa-induced p65 nuclear translocation; cell count: measured here: nuclei count (cytotoxicity indicator), at 2.08 µM; inhibition: at 2 µM, stronger effect = higher value, 0% TNFa-plus-vehicle, 100% no-TNFa wells
[2] = inhibitors of mutant huntingtin aggregation, primary screen, imaging, exon1htt(103Q)mCFP cells, high-content imaging (AID 483;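 active = visual image review flags a hit and inhibition of aggregation exceeds 20%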;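 note: compound exposure lasted 3 days before fixation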;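 for nuclei count: percent of the per-plate median nuclei count of sample wells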); settings: exon1htt(103Q)mCFP cell line, aggregate imaging, at 2 µM; inhibition of aggregation: stronger effect = higher value; nuclei count: measured here: cell count, toxicity
[3] = inhibitors of E-selectin induction by TNFa, primary screen, imaging, HUVEC, immunofluorescence, MLSMR starter and 10KST1 sets (AID 487;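 active = visually confirmed hit in the image check and inhibition above 20%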;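 for inhibition: signal is fraction of cell area covered by stained E-selectin grains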;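 for nuclei count: 100% = median nuclei count of all wells on the same plate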); settings: HUVEC TNFalpha-induced E-selectin immunofluorescence imaging, at 2 µM; inhibition: stronger effect = higher value; nuclei count: measured here: cell number, toxicity
[4] = biological target: Voltage-gated potassium channel subunit beta-2 (Rattus norvegicus) (UniProt P62483); assay: KvBeta enzyme negative modulators, primary screen, biochemical, NADPH fluorescence (AID 622;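 active = fluorescence slope higher than the sample average by over 3 SD, cut at about -0.22 in these data, passing the limit was not always enough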;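 note: slope of raw intensity against log time taken from 70 to 1610 s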); settings: recombinant KvBeta, 4-cyanobenzaldehyde reduction, at 10 µM, stronger effect = higher value
Voltage-gated potassium channel subunit beta-2 (Rattus norvegicus), sequence (P62483 whole entry, looked up): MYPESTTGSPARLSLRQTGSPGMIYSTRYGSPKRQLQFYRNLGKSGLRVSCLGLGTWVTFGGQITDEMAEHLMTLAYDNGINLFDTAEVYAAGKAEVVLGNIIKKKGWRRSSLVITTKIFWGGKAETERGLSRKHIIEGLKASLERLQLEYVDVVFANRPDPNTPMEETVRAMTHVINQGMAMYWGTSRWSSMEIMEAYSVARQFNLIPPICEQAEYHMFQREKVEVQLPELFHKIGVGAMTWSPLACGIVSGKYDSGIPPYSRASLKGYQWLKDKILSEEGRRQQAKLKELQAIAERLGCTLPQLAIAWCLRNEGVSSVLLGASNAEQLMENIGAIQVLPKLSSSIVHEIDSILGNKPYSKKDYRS

[5] = biological target: Voltage-gated potassium channel subunit beta-2 (Rattus norvegicus) (UniProt P62483); assay: KvBeta positive modulators, primary screen, biochemical, NADPH fluorescence (AID 623); settings: Recombinant KvBeta, NADPH fluorescence decrease slope, 10 min; at 10 µM; stronger effect = lower value;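 note: fluorescence intensity change per second fitted from 20 to 320 s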
[6] = biological target: Alpha-2C adrenergic receptor (Homo sapiens) (UniProt P18825); assay: modulators of alpha2C/GIRK thallium flux, primary screen, cell-based, HEK293 alpha2C/GIRK1/2 (AID 624;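 active = fluorescence slope after compound addition differing from the mean of all screened samples at 99.7% confidence, in either direction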;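 note: slope of fluorescence ratio to pre-addition baseline per second over 15 to 24 s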); settings: thallium flux BTC fluorescence, at 10 µM, actives lie on both sides
Alpha-2C adrenergic receptor (Homo sapiens), sequence (P18825 whole entry, looked up): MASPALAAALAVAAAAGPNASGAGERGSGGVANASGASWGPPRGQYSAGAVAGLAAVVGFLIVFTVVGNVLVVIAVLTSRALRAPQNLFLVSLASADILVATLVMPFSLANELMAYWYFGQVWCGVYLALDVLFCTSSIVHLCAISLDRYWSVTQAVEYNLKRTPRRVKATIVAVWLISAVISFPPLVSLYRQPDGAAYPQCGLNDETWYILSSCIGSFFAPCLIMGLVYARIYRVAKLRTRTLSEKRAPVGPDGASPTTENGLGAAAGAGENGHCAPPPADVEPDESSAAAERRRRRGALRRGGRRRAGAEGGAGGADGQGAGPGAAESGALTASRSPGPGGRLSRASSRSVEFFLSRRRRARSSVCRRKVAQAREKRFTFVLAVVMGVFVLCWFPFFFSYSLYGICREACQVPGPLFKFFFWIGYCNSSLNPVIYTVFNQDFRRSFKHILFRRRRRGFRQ

[7] = inhibitors of Sendai virus-induced IRF3 signaling, primary screen, TLR/RLR signaling modifier project, cell-based, Sendai virus stimulus, luciferase, 10K MLSCN set (AID 602276;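 active = inhibition at or above 50% at 10 µM; inactive = inhibition below 50%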;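 note: firefly luciferase from ISG56 promoter only with Renilla not read in this screen; 0% = Sendai virus plus DMSO and 100% = medium plus DMSO without virus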); settings: HEK293 RL24 IRF3 luciferase reporter, at 10 µM, stronger effect = higher value
[8] = inhibitors of poly I:C-induced TLR3 signaling, primary screen, cell-based, poly I:C stimulus, luciferase, 10K MLSCN set (AID 602277;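 active = inhibition of the reporter signal at or above 50%; inactive = inhibition below 50%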); settings: HEK293-TLR3 RL24 IRF3 luciferase reporter, at 10 µM, stronger effect = higher value

SMILES | cell count [1] | inhibition [1] | inhibition of aggregation [2] | nuclei count [2] | inhibition [3] | nuclei count [3] | fluorescence slope [4] | NADPH fluorescence slope [5] | slope [6] | inhibition [7] | inhibition [8]
CCOC(=O)n1c(SCC(=O)N(CC)CC)nc2ccccc21 | 522 | 1% (inactive) | 10.7% (inactive) | 102% | 44.9% (inactive) | 93.9% | -0.597 (inactive) | -4.3e-05 (inactive) | 0.00594 (inactive) | 0.265% (inactive) | -26.4% (inactive)
O=C1CCC(c2ccccc2)N1C(=O)c1cccnc1 (stereo not drawn) | 565 | -17.3% (inactive) | -4.3% (inactive) | 98% | -57.8% (inactive) | 111% | -0.512 (inactive) | -6.9e-05 (inactive) | 0.00593 (inactive) | -4.49% (inactive) | 9.24% (inactive)
Cc1ccc2c(c1)-c1c(cnn1CC(=O)Nc1ccccc1N1CCN(C)CC1)CO2 | 521 | -10.8% (inactive) | -22% (inactive) | 66.8% | -3.4% (inactive) | 108% | -0.507 (inactive) | -9e-06 (inactive) | 0.00599 (inactive) | 3.02% (inactive) | 7.29% (inactive)
O=C(Nc1ccc(N2CCCC2)cc1)c1ccc(Br)o1 | 303 | -8.4% (inactive) | 36.8% (inactive) | 94.4% | -59.6% (inactive) | 94.7% | -0.398 (inactive) | -6.5e-05 (inactive) | 0.00868 (inactive) | -34% (inactive) | -152% (inactive)
COc1ccc(NC(C)=O)cc1NC(=O)CN1CCN(c2ccccn2)CC1 | 573 | -7% (inactive) | -1.2% (inactive) | 104% | -35.2% (inactive) | 74.8% | -0.526 (inactive) | -1.4e-05 (inactive) | 0.00596 (inactive) | -3.99% (inactive) | 0.164% (inactive)
CCOC(=O)N1CCC(NC(=O)Cc2ccc(-n3c(=O)[nH]c4ccccc4c3=O)cc2)CC1 | 753 | -5.8% (inactive) | -8.3% (inactive) | 112% | -35.8% (inactive) | 115% | -0.527 (inactive) | -1.5e-05 (inactive) | 0.00585 (inactive) | 0.617% (inactive) | -10.4% (inactive)
Cc1ccc(S(=O)(=O)N2CCN(C(=O)CSc3nnnn3C)C2)cc1 | 348 | -14.6% (inactive) | 1.4% (inactive) | 92.8% | -89.7% (inactive) | 113% | -0.35 (inactive) | 5.7e-06 (inactive) | 0.00463 (inactive) | 6.82% (inactive) | 20.3% (inactive)
C/C(=C\C(=O)c1ccc(F)cc1)Nc1ccc(N2CCOCC2)cc1 | 412 | -7.9% (inactive) | 20.9% (inactive) | 86.5% | -1.4% (inactive) | 99.6% | -0.532 (inactive) | 3.5e-06 (inactive) | 0.00495 (inactive) | -13.9% (inactive) | -43.6% (inactive)
CO/C([O-])=N/c1c[n+](-c2ccc(C)cc2)no1 | 711 | -18.1% (inactive) | -9.2% (inactive) | 104% | -3.6% (inactive) | 113% | -0.471 (inactive) | -4.7e-05 (inactive) | 0.00685 (inactive) | -8.44% (inactive) | -40% (inactive)
CC(=O)Nc1ccc(S(=O)(=O)N2CCN(c3cc(C)nc4ccccc34)CC2)cc1 | 730 | -9.1% (inactive) | 35.3% (inactive) | 123% | -87.3% (inactive) | 120% | -0.31 (inactive) | -7.9e-05 (inactive) | 0.00466 (inactive) | 5.87% (inactive) | 13.2% (inactive)
CCOc1ccc(S(=O)(=O)Nc2cccc(Cl)c2)cc1 | 376 | -2.9% (inactive) | -0.3% (inactive) | 78.4% | -10.2% (inactive) | 81.5% | -0.627 (inactive) | -2.5e-05 (inactive) | 0.00349 (inactive) | 38.8% (inactive) | 34.1% (inactive)
O=C(CCN1C(=O)c2ccccc2C1=O)Nc1ccc(F)cc1 | 442 | 4.9% (inactive) | -0.3% (inactive) | 117% | 14.4% (inactive) | 109% | -0.375 (inactive) | 4.4e-06 (inactive) | 0.00394 (inactive) | 9.91% (inactive) | 13.8% (inactive)
Cc1nc2sc(C(c3cccc(F)c3)N3CCC(C)CC3)c(O)n2n1 (stereo not drawn) | 231 | -5.4% (inactive) | -13.1% (inactive) | 109% | 9.7% (inactive) | 108% | -0.524 (inactive) | -7.2e-05 (inactive) | 0.00644 (inactive) | 14.4% (inactive) | 17% (inactive)
CCOc1ccc2[nH]c(O)c(NC(C)=O)c2c1 | 645 | -20.5% (inactive) | 5.7% (inactive) | 104% | 43.8% (inactive) | 101% | -0.361 (inactive) | -5.8e-05 (inactive) | 0.00431 (inactive) | 10.2% (inactive) | 16.9% (inactive)
CCc1ccc(C(=O)NC2CCCCC2)s1 | 355 | -1.2% (inactive) | 0.6% (inactive) | 98.5% | 11.7% (inactive) | 104% | -0.523 (inactive) | -4.3e-05 (inactive) | 0.00428 (inactive) | -41.5% (inactive) | -96.5% (inactive)
CCCCCCNC(=O)c1c(N)n(/N=C/c2ccco2)c2nc3ccccc3nc12 | 602 | 11.2% (inactive) | -16.8% (inactive) | 79.6% | 26.4% (inactive) | 104% | -0.251 (inactive) | -6e-06 (inactive) | 0.00525 (inactive) | 11.1% (inactive) | 8.29% (inactive)
O=C(c1csc2ccccc12)N1CCCCCC1 | 359 | 5.6% (inactive) | 13.8% (inactive) | 100% | -16.8% (inactive) | 106% | -0.512 (inactive) | 8.9e-06 (inactive) | 0.0038 (inactive) | 7.71% (inactive) | 5.9% (inactive)
COCCSc1nnc(NC(=O)CSCc2ccccc2)s1 | 524 | -14.6% (inactive) | 3.8% (inactive) | 112% | -31.2% (inactive) | 89.4% | -0.528 (inactive) | -3.2e-05 (inactive) | 0.00459 (inactive) | 19% (inactive) | 26.7% (inactive)
CCN(CC)S(=O)(=O)c1ccc(Cl)c(C(=O)OC)c1 | 456 | -5% (inactive) | 0.1% (inactive) | 87.5% | 8.3% (inactive) | 123% | -0.493 (inactive) | -2.2e-05 (inactive) | 0.00748 (inactive) | 20.5% (inactive) | 21.4% (inactive)
CCC(=O)Nc1cc(C(=O)NCC2CCCN2CC)c(OC)cc1N(C)C (stereo not drawn) | 448 | -0.5% (inactive) | -23.1% (inactive) | 98.8% | -37.7% (inactive) | 104% | -0.525 (inactive) | 1.6e-05 (inactive) | 0.00562 (inactive) | 0.262% (inactive) | 6.05% (inactive)
O=c1c2ccccc2nc(SCc2nc(-c3ccccc3)no2)n1-c1ccc(F)cc1 | 719 | -5.5% (inactive) | -12.6% (inactive) | 128% | -58.2% (inactive) | 114% | -0.538 (inactive) | -3.3e-05 (inactive) | 0.00951 (inactive) | 13.8% (inactive) | 39.7% (inactive)
CC1Cc2ccccc2N1Cc1cc(=O)n2ccsc2n1 (stereo not drawn) | 453 | -5.7% (inactive) | -2.2% (inactive) | 96.8% | -157% (inactive) | 121% | -0.581 (inactive) | -2e-05 (inactive) | 0.00674 (inactive) | 1.61% (inactive) | 20.7% (inactive)
CCOc1cccc(-c2nnc3n2N=C(c2cc(OC)ccc2OC)CS3)c1 | 404 | 15.8% (inactive) | -30.5% (inactive) | 10.2% | -56.6% (inactive) | 111% | -0.376 (inactive) | -2.7e-06 (inactive) | 0.00667 (inactive) | 19.6% (inactive) | 56.7% (active)
CSc1ccccc1NC(=O)C1CCCO1 (stereo not drawn) | 842 | 4.5% (inactive) | 10.2% (inactive) | 105% | -73% (inactive) | 117% | -0.429 (inactive) | 0.000108 (inactive) | 0.00731 (inactive) | -13.9% (inactive) | -1.95% (inactive)
O=C(NC(=O)c1ccc(Cl)cc1)Nc1cc(N2CCCCC2)ncn1 | 333 | 5.5% (inactive) | 11.3% (inactive) | 85.1% | -70% (inactive) | 89.5% | -0.48 (inactive) | -4.9e-05 (inactive) | 0.00674 (inactive) | 13.2% (inactive) | 9.71% (inactive)
CCOC(=O)C1CCN(C(=O)CN(c2ccc(Cl)c(C(F)(F)F)c2)S(C)(=O)=O)CC1 | 648 | -23.5% (inactive) | -18.2% (inactive) | 107% | 8.7% (inactive) | 52.3% | -0.453 (inactive) | -1.4e-05 (inactive) | 0.0048 (inactive) | 11.7% (inactive) | 16.6% (inactive)
CN(C)S(=O)(=O)N1CCN(C(=O)N(c2ccccc2)c2ccccc2)CC1 | 352 | -3.3% (inactive) | 0% (inactive) | 108% | -122% (inactive) | 117% | -0.366 (inactive) | -2e-09 (inactive) | 0.00704 (inactive) | -19.7% (inactive) | -15.1% (inactive)
O=c1cc(CSc2nnnn2-c2ccccc2)nc2scc(-c3ccccc3)n12 | 444 | 8.1% (inactive) | -10.9% (inactive) | 114% | -101% (inactive) | 139% | -0.415 (inactive) | -1.1e-05 (inactive) | 0.004 (inactive) | 1.29% (inactive) | 12% (inactive)
